Usually Inhibition stands for how much of the control response was suppressed. Higher therefore signals strong suppression.

Consider 58 compounds from ChEMBL document CHEMBL1157539, “Thousands of chemical starting points for antimalarial lead identification” (Nature, 2010).

Holding throughout (format): functional
In assay [1] the test system is Plasmodium falciparum. Briefly: GSK_TCMDC: Inhibition of Plasmodium falciparum 3D7 in whole red blood cells, using parasite LDH activity as an index of growth. Test compounds present at 2uM.
Assay [2] deals with Plasmodium falciparum. Briefly: GSK_TCMDC: Inhibition of Plasmodium falciparum Dd2 in whole red blood cells, using parasite LDH activity as an index of growth. Test compounds present at 2uM.
The next assay concerns HepG2. Briefly: GSK_TCMDC: Percent inhibition of human HepG2 cell line. Test compounds present at 10uM.

For the compound `Cc1c(-c2cccc(NC(=O)C(C)(C)Oc3ccc(Cl)cc3)c2)nc2ncccn12`, the Inhibition in the assay with Plasmodium falciparum [1] turned out to be 98%; with Plasmodium falciparum [2] it was 95%; in the assay with HepG2, 0%.
On the same counts, the results for `COc1ccc2nccc(N3CCC(CCNCc4ccc5c(n4)NC(=O)CO5)CC3)c2n1.Cl` are 100%, 72% and 19%.
On the same counts, the results for `Cc1cccc2nc(-c3ccc(-c4cccc(NC(=O)C(=O)c5cccn5C)c4)cc3)[nH]c12` are 98%, 17% and 30%.
On the same counts, the results for `Cc1cc(NCCC(=O)Nc2ccccc2)nc(NCCc2cccs2)n1.O=C(O)C(F)(F)F` are 99%, 20% and 26%.
As for `Nc1ncc(-c2cccc(OCc3ccccc3)c2)cc1-c1nnc2ccc(Cl)nn12`, the values for the Inhibition in the assay on Plasmodium falciparum [1], with Plasmodium falciparum [2] and in the assay with HepG2 were 94%, 7% and 0%, respectively.
On the same counts, the results for `O=C(Nc1cccc(-c2cc(-c3c(Cl)cccc3Cl)no2)c1)c1cncc(-c2cccs2)c1` are 91%, 39% and 0%.
On the same counts, the results for `CNCCNCc1cccc(-c2cccc(-c3nc4cc(C(F)(F)F)ccc4[nH]3)c2)c1.O=C(O)C(F)(F)F` are 100%, 97% and 22%.
On the same counts, the results for `COc1cc2c(cc1OCCN1CCC(N3CCCCC3)CC1)N(C(=O)/C=C/c1ccccc1Cl)CC2` are 100%, 41% and 36%.
For the compound `COc1ccc2[nH]ccc(=NN=CC=Cc3ccccc3)c2c1`, the figures for the Inhibition in the assay with Plasmodium falciparum [1], in the assay with Plasmodium falciparum [2] and in the assay with HepG2 were 100%, 99% and 11%, respectively.
On the same counts, the results for `O=C(O)C(F)(F)F.c1ccc2[nH]c(-c3ccc(-c4ccc(CN5CCN(CCN6CCOCC6)CC5)cc4)cc3)nc2c1` are 98%, 99% and 43%.
Consider `COc1ccc(-c2cccc(NC(=O)c3cccc(C#N)c3)c2)cc1CN1CCCC1.O=C(O)C(F)(F)F`, for which the results for the Inhibition in the assay on Plasmodium falciparum [1], in the assay on Plasmodium falciparum [2] and in the assay on HepG2 were 98%, 32% and 28%, respectively.
On the same counts, the results for `CC(C)(CNC(=O)[C@@H]1CCCN(Cc2ccc(Cl)cc2)C1)c1nc(-c2ccc(Cl)c(O)c2)c(-c2ccncc2)[nH]1.Cl` are 97%, 37% and 66%.
On the same counts, the results for `Cc1cc(Nc2ccncc2)n2nc(C)c(-c3ccccc3Cl)c2n1` are 99%, 93% and 2%.
On the same counts, the results for `CCN(CC)CCN(Cc1ccc(-c2ccc(C(F)(F)F)cc2)cc1)C(=O)Cn1c(CCc2cccc(F)c2F)nc(=O)c2sccc21.O=C(O)C(O)C(O)C(=O)O` are 96%, 70% and 70%.
`Fc1cccc(Nc2nc(NCc3ccc(OCc4ccccc4)cc3)nc(Nc3cccc(F)c3)n2)c1`: the figures for the Inhibition in the assay on Plasmodium falciparum [1], in the assay on Plasmodium falciparum [2] and in the assay with HepG2 were 84%, 14% and 5%, respectively.
On the same counts, the results for `CS(=O)(=O)c1ccc(CCNCc2ccc(-c3ccc(CNC4Cc5ccccc5C4)cc3)nc2)cc1.O=C(O)C(F)(F)F` are 100%, 80% and 18%.
On the same counts, the results for `N=C(N)CCN(Cc1ccccc1)c1ccc(Cl)cc1` are 98%, 98% and 1%.
On the same counts, the results for `O=C(Nc1ccccc1Cc1ccccc1)c1ccccc1[N+](=O)[O-]` are 98%, 59% and 0%.
Take `O=C(Nc1ccsc1)Nc1cccc(-c2cccc(-c3nc4cc(C(F)(F)F)ccc4[nH]3)c2)c1`: the figures for the Inhibition with Plasmodium falciparum [1], in the assay with Plasmodium falciparum [2] and in the assay on HepG2 were 100%, 100% and 76%, respectively.
Turning to `Cc1ccnc(NC(=O)c2cc(-c3cccc([N+](=O)[O-])c3)nc3onc(C)c23)c1`, the Inhibition with Plasmodium falciparum [1] was 91%; with Plasmodium falciparum [2], 44%; in the assay with HepG2, 5%.
On the same counts, the results for `CC(C)c1ccc(CN2CCCCC(NC(=O)c3cc(-c4ccccc4F)cs3)C2)cc1.O=C(O)C(F)(F)F` (centres undefined) are 99%, 84% and 18%.
On the same counts, the results for `COc1ccc(CN2CCCN(Cc3cccc(C(=O)Nc4ccc(C(C)(C)C)cc4)c3)CC2)cc1.O=C(O)C(F)(F)F` are 98%, 3% and 46%.
On the same counts, the results for `O=C(O)C(F)(F)F.c1ccc(CCNCc2ccc(-c3ccc(CNCc4ccc5c(c4)OCO5)cc3)nc2)cc1` are 94%, 67% and 24%.
With `O=C1COC2(CN1C1CCN(Cc3ccc(O)c(Cl)c3)C1)c1ccccc1-c1ccccc12.O=CO` (centres undefined), the Inhibition in the assay with Plasmodium falciparum [1] stood at 93%; with Plasmodium falciparum [2] it was 63%; in the assay with HepG2, 5%.
On the same counts, the results for `CC(=O)Nc1cccc(C(=O)Nc2ccc(-c3cccc(-c4nc5cccc(C)c5[nH]4)c3)cc2)c1` are 100%, 50% and 86%.
Regarding `CS(=O)(=O)c1ccc2c(c1)CCN(CCC1CCC(NC(=O)C(=Cc3ccc(Cl)cc3Cl)c3ccc(-c4ccccc4)cc3)CC1)CC2` (centres undefined), the figures for the Inhibition with Plasmodium falciparum [1], in the assay on Plasmodium falciparum [2] and with HepG2 were 81%, 16% and 33%, respectively.
On the same counts, the results for `CCC(CC)(Cc1ccccc1)NC(=O)[C@H](Cc1ccc(OC)c(OC)c1)Nc1ccc(C#N)c2ccccc12.O=C(O)C(F)(F)F` are 90%, 69% and 16%.
In the case of `COc1cc(C(F)(F)F)nc2c(CNCCCNc3cc(=O)c4ccccc4[nH]3)scc12.Cl`, the Inhibition was found to be 92% with Plasmodium falciparum [1], 16% with Plasmodium falciparum [2] and 0% with HepG2.
In the case of `CCCCCOc1ccc(C(O)C(CCC(CN2CCCCCC2)C(O)c2ccc(OCCCCC)cc2)CN2CCCCCC2)cc1.Cl` (centres undefined), the Inhibition in the assay with Plasmodium falciparum [1] was 99%; in the assay on Plasmodium falciparum [2], 93%; in the assay with HepG2, 99%.
`CC(=O)N[C@H](C(=O)Nc1ccc(-c2cccc(-c3nc4cccc(C)c4[nH]3)c2)cc1)C(C)C`: the Inhibition was 89% in the assay with Plasmodium falciparum [1], 10% with Plasmodium falciparum [2] and 9% with HepG2.
On the same counts, the results for `Cc1cccc2nc(-c3cccc(-c4cccc(NC(=O)c5cncn5C)c4)c3)[nH]c12` are 100%, 91% and 0%.
For `CCCN(CCC)C(=O)c1cc(C(=O)N[C@@H](Cc2ccccc2)[C@H](O)CNC(C)(C)c2cccc(OC)c2)cc(N2CCCCS2(=O)=O)c1`, the values for the Inhibition with Plasmodium falciparum [1], in the assay on Plasmodium falciparum [2] and with HepG2 were 99%, 74% and 16%, respectively.
Consider `O=C(NCCCNc1ccc2ccccc2n1)c1cc2c(Cl)cc(Cl)cc2[nH]1`, for which the figures for the Inhibition in the assay with Plasmodium falciparum [1], in the assay on Plasmodium falciparum [2] and in the assay with HepG2 were 100%, 100% and 40%, respectively.
Turning to `Cc1cccc2nc(-c3ccc(-c4cccc(NC(=O)NCc5ccccc5)c4)cc3)[nH]c12`, the Inhibition in the assay with Plasmodium falciparum [1] is listed as 95%; with Plasmodium falciparum [2], 0%; with HepG2, 25%.
On the same counts, the results for `COc1cccc(NC(=O)c2cc([N+](=O)[O-])ccc2NC(=O)CN2CCc3ccccc3C2)c1` are 100%, 37% and 5%.
Turning to `CCc1nnc2sc(-c3cccc(NC(=O)c4ccc(C)c([N+](=O)[O-])c4)c3)nn12`, the figures for the Inhibition in the assay with Plasmodium falciparum [1], with Plasmodium falciparum [2] and in the assay on HepG2 were 82%, 46% and 10%, respectively.
Take `CC1(C(=O)Nc2ccc([N+](=O)[O-])cc2O)CC2c3ccccc3C1c1ccccc12` (centres undefined): the Inhibition is listed as 98% in the assay with Plasmodium falciparum [1], 16% in the assay on Plasmodium falciparum [2] and 37% in the assay with HepG2.
On the same counts, the results for `Cn1c(Nc2cc(C(C)(C)C)on2)nc2cc(Nc3ccnc(Nc4ccc(CS(C)(=O)=O)cc4)n3)ccc21` are 100%, 68% and 37%.
On the same counts, the results for `O=S(=O)(c1ccc(Oc2ccccc2)cc1)N(CCC(O)(C(F)(F)F)C(F)(F)F)Cc1cccc(O)c1` are 100%, 99% and 0%.
On the same counts, the results for `COc1cccc(Nc2nc(C)cc(NC3CCN(Cc4ccccc4)CC3)n2)c1` are 100%, 46% and 15%.
With `COc1ccc(NC(=O)CCNc2cc(C)nc(Nc3ccccc3)n2)cc1.O=C(O)C(F)(F)F`, the values for the Inhibition in the assay on Plasmodium falciparum [1], in the assay with Plasmodium falciparum [2] and in the assay with HepG2 were 92%, 15% and 0%, respectively.
On the same counts, the results for `CC(C)(C)c1ccc(NC(=O)c2cccc(CN3CCN(Cc4cccc(O)c4)CC3)c2)cc1.O=C(O)C(F)(F)F` are 92%, 3% and 28%.
As for `O=C(NCCCc1ccccc1)c1csc(C2CCCN(C(=O)c3ccc(O)c(-c4cccc5ccccc45)c3)C2)n1` (centres undefined), the Inhibition with Plasmodium falciparum [1] was determined as 97%; with Plasmodium falciparum [2], 98%; with HepG2 it was 3%.
`CCc1cn2c3c(cc(C(=O)N[C@@H](Cc4ccccc4)[C@H](O)CNC4CCC4)cc13)N(C)S(=O)(=O)CC2`: the Inhibition was 98% with Plasmodium falciparum [1], 98% in the assay on Plasmodium falciparum [2] and 0% in the assay on HepG2.
As for `CCN1CCc2nc3ccccc3c(C(=O)Nc3ccc(C#N)cc3)c2C1`, the Inhibition stood at 99% with Plasmodium falciparum [1], 72% in the assay on Plasmodium falciparum [2] and 24% in the assay on HepG2.
On the same counts, the results for `Cc1cc(CNCCCCCCCNCc2ccc(Cl)cc2)ccc1O` are 97%, 0% and 13%.
On the same counts, the results for `CCC[C@@H]([C@@H](CC1CCCCC1)C(=O)N[C@H](C(=O)Nc1nccs1)C(C)(C)SCCNC(=O)OCc1ccccn1)N(O)C=O` are 99%, 96% and 17%.
For the compound `Br.N=C1c2ccccc2CN1CC(=O)c1ccc(Cl)c(Cl)c1`, the Inhibition with Plasmodium falciparum [1] turned out to be 98%; with Plasmodium falciparum [2], 16%; in the assay on HepG2 it was 1%.
On the same counts, the results for `CN(C(=O)/C=C/c1cc(C(F)(F)F)ccc1F)C1CCN(CCCCCNC(=O)/C=C/c2ccc(Cl)c(Cl)c2)CC1` are 100%, 68% and 71%.
On the same counts, the results for `CCNc1cc(C(=O)N[C@@H](Cc2ccccc2)[C@H](O)CN[C@@H](C)c2ccccc2)cc(N2CCCC2=O)c1` are 98%, 96% and 7%.
On the same counts, the results for `COc1cc(-c2nc(-c3ccccc3)c(-c3ccccc3)[nH]2)ccc1OCCN(C)C` are 100%, 100% and 0%.
With `CC(Cc1ccc(CNC(=O)c2ccc(CC(C)NCCc3cccc(Cl)c3)cc2)cc1)NCCc1cccc(Cl)c1` (centres undefined), the Inhibition in the assay on Plasmodium falciparum [1] was found to be 99%; with Plasmodium falciparum [2], 66%; in the assay on HepG2 it was 99%.
For the compound `N#Cc1ccc(S(=O)(=O)N2C(c3cccc([N+](=O)[O-])c3)C(C(=O)c3ccccc3)N(C3CCCCC3)C2c2cccc([N+](=O)[O-])c2)cc1` (centres undefined), the Inhibition in the assay with Plasmodium falciparum [1] turned out to be 83%; in the assay with Plasmodium falciparum [2] it was 79%; in the assay on HepG2, 16%.
On the same counts, the results for `Cc1ccc(/C=C/C(=O)NC2CCC(N3CCC(c4ccccc4C)CC3)CC2)cc1C` (centres undefined) are 100%, 43% and 12%.
On the same counts, the results for `O=C(O)C(F)(F)F.Oc1ccc(CCNc2nc(NCc3ccccc3-c3cccc(Cl)c3)nc(N3CCNCC3)n2)cc1` are 84%, 11% and 15%.
On the same counts, the results for `Cc1ccc(C(=O)NC2CC2)cc1-c1ccc2c(cnn2S(=O)(=O)c2ccc(F)cc2)c1` are 93%, 69% and 7%.
Turning to `COc1ccc(CNCc2ccc(-c3ccc(-c4nc5cccc(C)c5[nH]4)s3)cc2)cc1.O=C(O)C(F)(F)F`, the Inhibition in the assay on Plasmodium falciparum [1] worked out at 100%; in the assay on Plasmodium falciparum [2], 89%; in the assay with HepG2, 54%.
On the same counts, the results for `Clc1ccc(-c2ccc(C=NNc3nc(=Nc4ccccc4)[nH]c(=Nc4ccccc4)[nH]3)o2)cc1Cl` are 97%, 75% and 1%.
